Source: PubChem
Bead autofluor: compound fluorescence in toxin protease inhibitor counterscreen; AID 624483; compound autofluorescence counterscreen, microsphere flow cytometry; active compounds read high; 360,000 compounds, 3.1% hits; fluorescence intensity (test concentration not listed); in the data active = fluorescence intensity above about 16000; inconclusive = no clear call, values can overlap the other calls
BoNT-A LC inh2: BoNT/A light chain protease inhibitors, primary screen, biochemical, flow cytometry, MLPCN library | multiplex microsphere protease substrate cleavage | Botulinum neurotoxin type A light chain protease (Clostridium botulinum A str. ATCC 3502) | 360,000 compounds, 0.17% hits | inhibition, % at 10 µM; note: plate controls were buffer without enzyme for full effect and enzyme alone for no effect
Anthrax LF inh2: Bacillus anthracis LF protease inhibitors, primary screen, biochemical, multiplex microsphere, MLPCN library; 360,000 compounds, 0.12% hits; inhibition, % at 10 µM; AID 588501, 2011; multiplex microsphere protease cleavage assay; Lethal factor (Bacillus anthracis), P15917; note: plate controls were buffer without enzyme for full effect and enzyme alone for no effect
Target sequence (P15917 whole entry, looked up): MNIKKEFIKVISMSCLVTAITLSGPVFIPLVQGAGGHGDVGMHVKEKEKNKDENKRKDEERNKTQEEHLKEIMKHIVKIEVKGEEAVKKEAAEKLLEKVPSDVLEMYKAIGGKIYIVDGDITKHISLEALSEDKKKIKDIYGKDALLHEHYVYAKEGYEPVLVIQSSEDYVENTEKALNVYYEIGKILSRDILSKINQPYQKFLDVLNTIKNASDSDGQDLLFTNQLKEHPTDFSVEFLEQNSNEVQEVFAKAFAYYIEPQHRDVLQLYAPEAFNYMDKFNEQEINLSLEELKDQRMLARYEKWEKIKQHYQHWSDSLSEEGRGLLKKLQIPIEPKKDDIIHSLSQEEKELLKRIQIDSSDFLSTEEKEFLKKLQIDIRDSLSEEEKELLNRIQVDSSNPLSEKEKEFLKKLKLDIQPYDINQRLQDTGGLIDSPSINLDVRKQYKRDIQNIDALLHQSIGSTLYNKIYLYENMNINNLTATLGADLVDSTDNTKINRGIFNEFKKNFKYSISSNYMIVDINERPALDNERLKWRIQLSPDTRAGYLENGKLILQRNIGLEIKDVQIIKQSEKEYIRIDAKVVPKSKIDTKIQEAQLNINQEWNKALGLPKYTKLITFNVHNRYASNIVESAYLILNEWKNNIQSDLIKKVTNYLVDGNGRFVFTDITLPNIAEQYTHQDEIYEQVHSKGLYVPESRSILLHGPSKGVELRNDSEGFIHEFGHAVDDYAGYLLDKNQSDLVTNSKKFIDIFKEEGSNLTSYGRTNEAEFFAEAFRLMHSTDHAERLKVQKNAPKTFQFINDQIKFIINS
BoNT-F LC inh: BoNT/F light chain protease inhibitors, primary screen, biochemical, flow cytometry, MLPCN library | inhibition, % at 10 µM | 360,000 compounds, 0.22% hits | Multiplex microsphere protease cleavage assay | Botulinum neurotoxin type F light chain protease (Clostridium botulinum); in the data active = inhibition above about 35%, passing the limit was not always enough; inconclusive = no clear call, values can overlap the other calls; note: plate controls were buffer without enzyme for full effect and enzyme alone for no effect
Numbers without * were called inactive; ? = inconclusive. Most compounds without a hit are left out; they make up all but 3.5% or so of the library. Cut-off read from the data, not from the text of the source, unless noted: active = inhibition above about 30%; inconclusive = no clear call, values can overlap the other calls; inactive = below that.

SMILES | Bead autofluor | BoNT-A LC inh2 | Anthrax LF inh2 | BoNT-F LC inh
C=CCn1c(CCNC(=O)c2cccs2)nnc1SCC(=O)Nc1cccc(C(C)=O)c1 | 3386 | -0.5 | -2.8 | -8.9
CC(=O)NCc1c(Cl)cccc1-n1cccc1 | ? | ? | ? | -2.0
CCc1nc(SCc2nc3ccccc3[nH]2)c2oc3ccccc3c2n1 | 17511* | 5.3 | -7.9 | 5.3
Cc1ccc(S(=O)(=O)NCC(=O)OCCOc2cccc(Cl)c2)cc1 | 3998 | -0.8 | 4.8 | -4.4
CN(CC(=O)Nc1ccc(Cl)c(C(F)(F)F)c1)C(=O)c1ccc2c(c1)NC(=O)CS2 | 2768 | 5.8 | 3.1 | -2.9
CCc1ccc(CNn2cnnc2SCC(=O)NC(C)(C)C)cc1 | 16664* | -0.9 | -1.3 | -1.2
O=C(c1ccc(CS(=O)(=O)Cc2ccc(Cl)cc2)o1)N1CCCC1 | 23181* | 1.0 | -5.1 | 0.6
S=c1[nH]nc(-c2ccco2)n1-c1ccc(Cl)cc1 | 3957 | -0.3 | -0.7 | 1.9
CCOC(=O)C1=CCC2C(=O)N(C)C(=O)C12 (stereo not drawn) | 5789 | 1.1 | 4.2 | 6.2
Clc1ccc(-c2nnc(-c3ccccc3Cl)o2)cc1 | 17061* | -4.3 | -5.6 | -6.3
O=C(NC[C@@H]1CCCO1)c1cccc2c1C(=O)c1ccc(N3CCOCC3)cc1S2(=O)=O | 3924 | -0.2 | -1.7 | 0.6
COc1cccc(NC(=O)N2CCC(NC(=O)c3ccco3)CC2)c1 | 2988 | -0.6 | 0.3 | 14.1
O=C(Cn1cc(C(F)(F)F)ccc1=O)N1CCc2ccccc2C1 | 3954 | -0.1 | -3.2 | -0.5
Cc1ccc(S(=O)(=O)N2CCN(S(=O)(=O)c3ccccc3)C2)cc1 | 21096* | 2.6 | -5.2 | 3.6
CC(=O)NC(c1ccc(F)c(F)c1)c1nc(-c2cnc3ccccc3c2)cs1 (stereo not drawn) | 3589 | -0.1 | 0.9 | 0.0
Cc1ccc(Oc2ccccc2/C=C2\SC(=O)N(C)C2=O)cc1 | 21464* | 3.2 | 1.4 | 3.9
CCn1c(CNC(=O)c2cccs2)nnc1SCC(=O)NCCc1ccccc1 | 24231* | ? | -1.7 | 1.0
O=S(=O)(NCc1ccccn1)c1ccccc1 | 9058 | 0.8 | -19.7 | -4.1
N#Cc1ccc2ccn(CC(=O)NC3CCCCC3)c2c1 | 16380* | 0.6 | -3.5 | 0.4
CC(=O)NC(c1ccccc1)c1nc(-c2ccc(C)c(C)c2)cs1 (stereo not drawn) | 4006 | -0.2 | 0.3 | -0.7
C=CCn1c(Cc2csc(N)n2)nnc1SCC(=O)OCC | 22718* | 1.9 | 0.5 | -2.5
CCOC(=O)CSc1nc(N)c(C#N)c(CC(C)C)c1C#N | 21729* | ? | -1.5 | 0.8
Cc1ncsc1C(=O)N1N=C2/C(=C/c3ccc(N4CCOCC4)cc3)CCCC2C1c1ccc(N2CCOCC2)cc1 (stereo not drawn) | 24267* | -2.3 | -3.7 | -3.8
O=C1CCCC/C1=C\Nc1ccccc1C(=O)O | 19879* | 6.1 | -1.7 | 9.6
CCNC(=O)C1(C)CCCN1C(=O)c1ccc(-c2ccccc2)cc1 (stereo not drawn) | 4043 | -0.2 | -1.5 | 0.9
SMILES | Bead autofluor | BoNT-A LC inh2 | Anthrax LF inh2 | BoNT-F LC inh
Cc1ccc(NC(=O)N(Cc2cccnc2)Cc2ccco2)cc1C | 23168* | -3.2 | -6.6 | -4.1
O=C1CCCC/C1=C/Nc1ccc2c(c1)OCO2 | 16302* | 1.1 | -0.3 | -1.8
CCOC(=O)c1cc2c(C)n(-c3ccc(N(C)C)cc3)c(C)c2cc(C(=O)OCC)c1=O | 18745* | ? | 1.3 | 5.7
O=c1c2ccccc2oc2cc(OCc3cccc(F)c3)cc(O)c12 | 3257 | -2.4 | 1.7 | 15.0
N#CC(c1ccncc1)(c1ncc(C(F)(F)F)cc1Cl)N1CCOCC1 (stereo not drawn) | 2810 | -0.2 | -2.5 | -0.6
CC(=O)c1c(C)nc(C)nc1NC(=O)Cc1ccccc1 | 4962 | -0.9 | 2.9 | -5.3
Cc1ccc(OCC(=O)N(C)CCc2ccccn2)cc1 | 24016* | ? | -1.6 | 1.3
O=C1N=c2ccccc2=C1c1sc(=S)n(NC(=O)c2cccc(O)c2)c1O | 4228 | 2.5 | -3.0 | 0.7
c1nc(NC2CCCCC2)c2[nH]cnc2n1 | 19676* | -0.1 | 1.8 | 0.4
Nc1nnc(CCN2C(=O)CSC2=O)s1 | 24168* | -2.3 | -0.4 | -3.7
CC1=C(C(=O)N2CCCCCC2)CC(CC(=O)NCCc2ccccn2)C(=O)N1CCC1=CCCCC1 (stereo not drawn) | 5304 | -0.1 | -11.7 | 4.6
Cc1sc2ncn(CC(=O)N3CCCCC3)c(=O)c2c1C | 2259 | -0.1 | -1.4 | -0.6
O=C(Nc1ncccc1O)c1ccc(Oc2ccccc2)cc1 | 5175 | 0.6 | 0.0 | 7.5
Cc1ccc(C(=O)NCCCNC(=O)Cc2ccc(Cl)cc2)cn1 | 6041 | -0.4 | -3.2 | 5.2
COC(=O)CSc1nnc(-c2cccnc2)n1-c1cccc(OC)c1 | 7937 | 0.3 | 1.4 | 0.8
COc1ccc(NC(=O)C2CCCN(c3c4c(nc5ncnn35)CCC4)C2)cc1 (stereo not drawn) | 23021* | 0.0 | -1.9 | 0.9
Cc1cc2ccccc2n1CCNC(=O)c1ccc(S(=O)(=O)N2CCOCC2)cc1 | 1079 | 28.6 | -100.4 | -127.6
Cn1c(SCc2cccc(F)c2)nnc1-c1ccccn1 | 16789* | -0.5 | -2.0 | 1.3
COc1ccc(CCN2CC(C(=O)NCc3ccccc3)CCC2=O)cc1 (stereo not drawn) | 5847 | -0.4 | -2.1 | 11.4
CCCNC(=O)c1c(N)n(-c2cccc(OC)c2)c2nc3ccccc3nc12 | 20561* | ? | 7.6 | 8.0
C=CCC(NCc1ccccc1)c1ccccc1 (stereo not drawn) | 2142 | 1.1 | -1.8 | 1.9
CCCCn1c(N)c(N(CCC(C)C)C(=O)c2ccc3c(c2)OCCO3)c(=O)[nH]c1=O | 5155 | -0.5 | 9.2 | 1.8
CCOc1ccc(C(=O)N/N=C/c2ccc(-c3ccc(S(=O)(=O)Nc4ncccn4)cc3)o2)cc1 | 22776* | 1.1 | -0.9 | -1.0
CCOC(=O)C1=NN(c2ccccc2C)C2=NC(C)=C(C(=O)OC)C(c3cccs3)N12 (stereo not drawn) | 17523* | 6.6 | -10.3 | 5.5
COc1ccc(C)c2sc(N(CCCN(C)C)C(=O)c3ccc4c(c3)OCCO4)nc12 | 5680 | 1.0 | -3.5 | 2.8
SMILES | Bead autofluor | BoNT-A LC inh2 | Anthrax LF inh2 | BoNT-F LC inh
Cc1ccc([C@H]2N[C@]3(CCCN(Cc4ccc(Cl)cc4)C3=O)[C@H]3C(=O)N(Cc4ccccc4)C(=O)[C@@H]23)cc1 | 3814 | 0.0 | -3.4 | -0.6
CC(NC(=O)C(Cc1ccccc1)NC(=O)c1ccccc1)C(=O)O (stereo not drawn) | 22982* | ? | -0.8 | -1.2
COc1ccc(C)cc1NC(=O)CSc1nnc2ccc(-c3cccnc3)nn12 | 4695 | 1.7 | -2.3 | 9.8
Cc1cccc(-n2nnnc2SCn2nnc3ccccc3c2=O)c1 | 20246* | 3.7 | -13.8 | 5.4
CCN1/C(=C/c2ccc3cc(C)ccc3[n+]2CC)Sc2cc(C)ccc21 | 7083 | 54.7* | -41.2 | -63.0
CCN(CC(=O)Nc1ccccc1C(F)(F)F)C(=O)C1=COCCO1 | 5301 | ? | -1.9 | ?
